Assay [1] is described as follows: binders of probe aFSTL3 on microarray, primary screen, stem cell growth factor project, biochemical, small-molecule microarray, fluorescence 635/667 (AID 1064).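 Note: measures binding of the biotinylated anti-FSTL3 antibody to printed compounds.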 As to conditions: higher = more signal.
Assay [2] can be described thus: binders from COS7 lysate, DM2A8 probe, primary screen, torsin A project, cell lysate, small-molecule microarray, fluorescence 635/667 (AID 1065). Conditions: higher = more signal, COS7 lysate expressing mutant human TOR1A.
Assay [3] in a line: binders of probe aFGF2 on microarray, primary screen, stem cell growth factor project, biochemical, small-molecule microarray, fluorescence 635/667 (AID 1067).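 Note: measures binding of biotinylated aFGF2 protein to printed compounds on slides; z-score merges feature fluorescence and signal-to-noise across triplicate slides.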 As to conditions: higher = more signal.
The nature of assay [4]: binders of probe aFGF10 on microarray, primary screen, stem cell growth factor project, biochemical, small-molecule microarray, fluorescence 635/667 (AID 1071).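 Note: score merges 667 nm spot intensity and signal to noise from triplicate slides.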 As to conditions: higher = more signal.
Assay [5] has as its target Neurogenic locus notch homolog protein 2 (Homo sapiens) (UniProt Q04721). Briefly: Notch2 binders on small-molecule microarrays, primary screen, biochemical, small-molecule microarray, 635 nm fluorescence, stem cell growth factors (AID 1073). As to conditions: Notch2 binding, higher = more signal.
In assay [6] the target is Pro-neuregulin-1, membrane-bound isoform (Homo sapiens) (UniProt Q02297). As to the kind of experiment: NRG1 binders on small-molecule microarrays, primary screen, psychiatric disease protein project, biochemical, small-molecule microarray, fluorescence 635/667 (AID 1075).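 Note: score combines 667 nm spot fluorescence with signal to noise.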 Conditions: NRG1 binding, 635 nm fluorescence, higher = more signal.
Pro-neuregulin-1, membrane-bound isoform (Homo sapiens), sequence (Q02297 whole entry, looked up, the tested form may be a part, canonical isoform): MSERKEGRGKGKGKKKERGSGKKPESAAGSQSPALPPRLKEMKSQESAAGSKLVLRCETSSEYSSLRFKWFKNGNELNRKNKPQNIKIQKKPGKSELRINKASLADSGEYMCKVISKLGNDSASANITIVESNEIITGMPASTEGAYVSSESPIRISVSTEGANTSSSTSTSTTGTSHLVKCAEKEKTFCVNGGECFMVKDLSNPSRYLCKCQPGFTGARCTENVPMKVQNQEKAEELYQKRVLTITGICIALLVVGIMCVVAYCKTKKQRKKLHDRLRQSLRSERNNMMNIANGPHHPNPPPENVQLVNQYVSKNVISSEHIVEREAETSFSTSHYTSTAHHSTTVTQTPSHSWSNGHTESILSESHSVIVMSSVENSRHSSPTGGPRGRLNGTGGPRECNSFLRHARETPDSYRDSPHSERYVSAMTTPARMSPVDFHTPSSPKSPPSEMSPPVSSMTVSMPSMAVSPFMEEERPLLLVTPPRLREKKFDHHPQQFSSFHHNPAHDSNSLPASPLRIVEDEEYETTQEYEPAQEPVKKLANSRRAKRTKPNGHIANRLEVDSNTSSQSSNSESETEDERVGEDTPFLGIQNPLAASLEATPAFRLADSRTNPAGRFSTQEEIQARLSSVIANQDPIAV
For assay [7], the system named is Neuregulin-1 EGF-like domain. As to the kind of experiment: binders of neuregulin-1 EGF-like domain, primary screen, biochemical, small-molecule microarray, 635 nm fluorescence (AID 1081).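 Note: binding of the protein to compounds printed on small-molecule microarray slides.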 Conditions: small-molecule microarray binding, higher = more signal.
Assay [8] can be described thus: FRG1 promoter luciferase signal modulators, primary screen, FRG1 inhibition for FSHD, cell-based, C2C12 myotubes, firefly/Renilla luciferase, luminescence (AID 1084). As to conditions: higher = more signal, called active from +8 up or from −8 down.
A short description of assay [9]: binders of probe aFST on microarray, primary screen, stem cell growth factor project, biochemical, small-molecule microarray, fluorescence 635/667 (AID 1086).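 Note: score merges 667 nm fluorescence with signal-to-noise of each printed compound spot.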 Conditions: higher = more signal.
The nature of assay [10]: binders of probe aHhip on microarray, primary screen, stem cell growth factor project, biochemical, small-molecule microarray, fluorescence 635/667 (AID 1087).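 Note: score merges spot fluorescence at 667nm with spot signal to noise ratio.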 Conditions: higher = more signal.

Structures are written as SMILES. Calls of active or inactive are those of the source.

Neurogenic locus notch homolog protein 2 (Homo sapiens), sequence (Q04721 whole entry, looked up, canonical isoform): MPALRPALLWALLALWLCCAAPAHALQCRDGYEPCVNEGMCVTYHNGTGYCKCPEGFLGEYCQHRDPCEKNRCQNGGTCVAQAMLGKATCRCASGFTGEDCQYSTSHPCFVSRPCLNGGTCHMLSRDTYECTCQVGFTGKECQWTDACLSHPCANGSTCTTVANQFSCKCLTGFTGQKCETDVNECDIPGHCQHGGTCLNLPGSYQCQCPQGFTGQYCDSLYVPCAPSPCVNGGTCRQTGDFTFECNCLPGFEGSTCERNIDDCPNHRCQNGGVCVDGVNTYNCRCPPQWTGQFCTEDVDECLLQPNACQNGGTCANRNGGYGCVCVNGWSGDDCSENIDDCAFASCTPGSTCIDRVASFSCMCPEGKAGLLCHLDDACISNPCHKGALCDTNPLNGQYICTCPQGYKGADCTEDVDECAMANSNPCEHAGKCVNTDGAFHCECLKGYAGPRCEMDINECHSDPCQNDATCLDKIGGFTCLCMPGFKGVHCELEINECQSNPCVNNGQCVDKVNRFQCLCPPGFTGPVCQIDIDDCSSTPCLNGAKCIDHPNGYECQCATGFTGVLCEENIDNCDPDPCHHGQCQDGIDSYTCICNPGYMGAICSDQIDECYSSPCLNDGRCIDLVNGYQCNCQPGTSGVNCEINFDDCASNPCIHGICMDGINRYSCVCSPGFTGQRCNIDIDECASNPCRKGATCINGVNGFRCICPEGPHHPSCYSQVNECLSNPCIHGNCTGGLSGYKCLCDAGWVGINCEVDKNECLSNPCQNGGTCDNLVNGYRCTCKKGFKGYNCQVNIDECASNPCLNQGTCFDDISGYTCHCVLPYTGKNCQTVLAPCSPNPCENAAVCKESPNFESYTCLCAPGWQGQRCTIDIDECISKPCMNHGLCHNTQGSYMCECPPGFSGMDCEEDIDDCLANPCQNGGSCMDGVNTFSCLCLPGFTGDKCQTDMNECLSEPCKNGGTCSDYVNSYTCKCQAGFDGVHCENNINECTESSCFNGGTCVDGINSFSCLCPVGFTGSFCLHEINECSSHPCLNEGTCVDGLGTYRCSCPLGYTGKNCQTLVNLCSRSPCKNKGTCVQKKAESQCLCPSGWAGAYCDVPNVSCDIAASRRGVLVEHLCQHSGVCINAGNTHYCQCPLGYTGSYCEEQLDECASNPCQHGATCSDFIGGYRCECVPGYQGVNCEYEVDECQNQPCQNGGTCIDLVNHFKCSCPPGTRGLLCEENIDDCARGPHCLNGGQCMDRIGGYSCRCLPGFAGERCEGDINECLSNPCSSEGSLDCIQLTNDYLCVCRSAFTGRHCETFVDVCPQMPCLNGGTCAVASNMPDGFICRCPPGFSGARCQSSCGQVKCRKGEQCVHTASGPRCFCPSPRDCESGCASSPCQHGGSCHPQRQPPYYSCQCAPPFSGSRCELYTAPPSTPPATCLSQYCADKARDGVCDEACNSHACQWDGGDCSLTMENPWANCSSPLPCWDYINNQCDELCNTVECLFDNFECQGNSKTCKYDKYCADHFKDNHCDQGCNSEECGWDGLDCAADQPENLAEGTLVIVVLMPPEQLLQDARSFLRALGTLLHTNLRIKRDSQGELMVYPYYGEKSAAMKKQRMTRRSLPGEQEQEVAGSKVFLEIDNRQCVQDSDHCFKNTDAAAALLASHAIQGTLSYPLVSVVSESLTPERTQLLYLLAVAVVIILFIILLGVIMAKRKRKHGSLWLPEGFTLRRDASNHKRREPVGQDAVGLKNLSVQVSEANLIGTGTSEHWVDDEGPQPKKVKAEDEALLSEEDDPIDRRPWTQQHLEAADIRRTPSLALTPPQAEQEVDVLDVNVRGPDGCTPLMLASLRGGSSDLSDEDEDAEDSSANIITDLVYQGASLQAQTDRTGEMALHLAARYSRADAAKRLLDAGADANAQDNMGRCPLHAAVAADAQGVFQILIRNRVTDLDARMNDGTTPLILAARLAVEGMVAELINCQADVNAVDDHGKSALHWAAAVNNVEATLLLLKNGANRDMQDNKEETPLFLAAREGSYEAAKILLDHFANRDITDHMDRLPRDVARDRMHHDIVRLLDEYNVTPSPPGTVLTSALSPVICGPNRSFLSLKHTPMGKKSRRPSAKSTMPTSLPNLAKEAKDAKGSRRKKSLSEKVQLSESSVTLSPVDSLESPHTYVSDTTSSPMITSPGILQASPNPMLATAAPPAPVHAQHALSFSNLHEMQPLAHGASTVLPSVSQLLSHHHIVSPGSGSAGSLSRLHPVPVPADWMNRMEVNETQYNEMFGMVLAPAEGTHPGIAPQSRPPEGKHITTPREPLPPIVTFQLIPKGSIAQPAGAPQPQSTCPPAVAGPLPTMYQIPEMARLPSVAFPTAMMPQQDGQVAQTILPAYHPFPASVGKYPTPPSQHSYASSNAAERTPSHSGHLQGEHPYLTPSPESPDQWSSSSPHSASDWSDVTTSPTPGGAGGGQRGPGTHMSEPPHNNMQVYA

Consider `CC(C)CON=C1C[C@@H](O)[C@@H](O)[C@@H]2[C@@H]3C(=O)N(C[C@@H]4CCCO4)C(=O)[C@@H]3CC[C@H]12`, for which the composite z-score is -0.549 in assay [1]; 0.254 in assay [2]; -0.116 in assay [3]; 0.421 in assay [4]; 0.595 in assay [5]; -0.0414 in assay [6]. Further, the composite z-score in assay [7] is 0.59; in [9], -0.179; in assay [10], -0.406. Moreover, the z-score in assay [8] was -0.267 (inactive).

Take `C=CC[C@@H]1C=C[C@H](ON=Cc2ccc(C(=O)N3[C@H](c4ccc(C)cc4)[C@@H](C)CC[C@H]3C(=O)OC)cc2)[C@@H](CO)O1`: the composite z-score in assay [1] is -0.482; in assay [2], 0.835; in [3], -0.0687; in [4], 0.304; in [5], 0.842; in assay [6], 0.0373. The composite z-score in [7] was 0.586; in assay [9], 0.108; in [10] it was -0.0994. Also, the z-score in [8] was 0.274 (inactive).

As for `C#CCCCON=C1C[C@@H](O)[C@@H](O)[C@@H]2[C@@H]3C(=O)N(CCC(=O)OCC)C(=O)[C@@H]3CC[C@@H]12`, the composite z-score in assay [1] is 1.93; in assay [2], 0.597; in assay [3], -0.0505; in [4], -0.0007; in assay [5], -0.835; in [6], 0.107. Further, the composite z-score in assay [7] is -0.307; in assay [9], 0.63; in [10], -0.12. Also, in [8], the z-score is 0.665 (inactive).

As to `CC(=O)OC[C@H]1O[C@H](CCON=C(C)CCN2CCc3nc(-c4ccccc4)c(-c4ccccc4)cc3C2)C=C[C@@H]1OC(C)=O`, the composite z-score in assay [1] was -0.195; in assay [2] it was 0.472; in assay [3], -0.119; in assay [4], 0.173; in assay [5], 0.0174; in assay [6], 0.266. In addition, the composite z-score in assay [7] is 0.454; in assay [9], -0.105; in [10], 0.0749. In assay [8], the z-score was 1.23 (inactive).

For the compound `COC(=O)[C@H](C)NC(=O)CCC1CC(OC(=O)NCCc2ccc(F)cc2)CC2(CCCC(COC(=O)NCC(c3ccccc3)c3ccccc3)O2)O1` (stereo not given in full), the composite z-score is -0.342 in assay [1]; -0.266 in assay [2]; -0.124 in assay [3]; 0.462 in assay [4]; 1.29 in assay [5]; 0.846 in assay [6]. The composite z-score in [7] was 1.2; in assay [9], 0.107; in assay [10], -0.247. Also, the z-score in [8] was 1.38 (inactive).

Take `CCCNC(=O)[C@@H]1c2ccccc2C(=O)N(Cc2ccccc2Cl)[C@H]1c1ccc(CO)cc1`: the composite z-score in assay [1] is 0.198; in assay [2], 0.274; in assay [3] it was 0.0336; in [4], 0.633; in assay [5], 1.17; in assay [6] it was 0.963. Also, the results for the composite z-score in [7], in assay [9] and in assay [10] were 1.21, 0.703 and -0.216, respectively. The z-score in assay [8] is -1.18 (inactive).

Turning to `COc1ccc([Si](C)(C)[C@@H]2[C@@H](CCO)O[C@]3(C(=O)N(Cc4ccc(NC(C)=O)cc4)c4ccccc43)[C@H]2C)cc1`, the composite z-score is -0.189 in [1]; 1.05 in [2]; -0.0049 in assay [3]; 1.18 in [4]; 1.47 in assay [5]; 1.66 in [6]. Moreover, the results for the composite z-score in assay [7], in assay [9] and in assay [10] were 1.24, 0.17 and 0.0373, respectively. In addition, in assay [8], the z-score is -4.04 (inactive).

In the case of `O=C1[C@H]2[C@H]3[C@H](O)[C@H](O)CC(=NO[C@@H]4O[C@H](CO)[C@@H](O)[C@H](O)[C@H]4O)[C@H]3CC[C@H]2C(=O)N1Cc1ccccc1`, the composite z-score in assay [1] was -0.658; in assay [2], 0.0571; in [3], -0.116; in assay [4], 0.602; in assay [5], 1.4; in assay [6], -0.328. Also, the composite z-score is 0.0944 in assay [7], 0.564 in assay [9] and 0.199 in assay [10]. Besides, the z-score in [8] is 0.632 (inactive).

In the case of `CO[C@H]1O[C@H](CO)[C@@H](OC(=O)Nc2ccc(C#N)cc2)[C@H](OC(=O)c2cc3ccccc3[nH]2)[C@H]1OC(=O)c1cc2ccccc2[nH]1`, the composite z-score in assay [1] was 0.0407; in assay [2] it was 1.3; in assay [3] it was 0.062; in assay [4], 1.16; in assay [5] it was 1.04; in [6], 1.75. For the same compound, the results for the composite z-score in assay [7], in [9] and in [10] were 1.24, 0.462 and -0.0645, respectively. The z-score in [8] was -1.79 (inactive).

On to `CC(CCN1CCc2nc(-c3ccccc3)c(-c3ccccc3)cc2C1)=NO[C@@H](C)c1cn([C@H](CO)Cc2ccccc2)nn1`, for which the composite z-score in assay [1] was -0.261; in [2], 0.608; in assay [3], -0.143; in assay [4], -0.0983; in assay [5] it was -0.674; in assay [6] it was 0.424. Moreover, the composite z-score in assay [7] was 0.124; in [9] it was 0.0854; in [10] it was -0.189. In assay [8], the z-score was -0.54 (inactive).

Consider `O=C1C2=CC[C@H]3C(=O)N(Cc4ccc5c(c4)OCO5)C(=O)[C@H]3[C@H]2[C@H](O)[C@@H]2O[C@H]12`, for which the composite z-score in [1] is -0.319; in assay [2], 0.295; in [3], -0.141; in [4], 0.375; in assay [5] it was 0.617; in assay [6], -0.149. For the same compound, the composite z-score in assay [7] was -0.0029; in assay [9], 0.407; in [10] it was -0.308. The z-score in [8] is 0.593 (inactive).

For the compound `O=C1[C@H]2[C@H]3[C@H](O)[C@H](O)CC(=NO[C@@H]4O[C@H](CO)[C@@H](O)[C@H](O)[C@H]4O)[C@@H]3CC[C@H]2C(=O)N1Cc1ccc2c(c1)OCO2`, the composite z-score in assay [1] is -0.401; in assay [2], -0.271; in assay [3], -0.166; in assay [4], 0.112; in assay [5], 0.737; in assay [6], 0.542. Moreover, the composite z-score in [7] was 0.974; in assay [9], 0.181; in assay [10], -0.201. Further, the z-score in assay [8] is 0.118 (inactive).

Source of the values: PubChem BioAssay.
